The subject of this experiment is MDA-MB-468 breast. The experiment in a line: NCI-60 one-dose screen, 48 h (100 = growth as untreated, 0 = no growth, -100 = all killed). The following applies: 10 µM unless noted.

Molecules are shown by their SMILES. Values joined by “and” are separate entries in the source; they are usually repeats but may differ in a detail not shown here. Equal values may be shown once. About 83,000 compounds went through this panel and 20% of them were active in at least one assay; those are over-represented in the sample as a whole.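 Growth was measured after 48 h exposure to one concentration of compound in 96-well plates. Values under 10 count as active.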 A number with no mark means an inactive call. Active and inactive are the calls of the source.

85 compounds from PubChem BioAssay (NCI) can be followed below.

With `COc1cc(/C=C2\CN(C)CC3=C2Nc2nc(SC)[nH]c(=O)c2C3c2cc(OC)c(OC)c(OC)c2)cc(OC)c1OC` (stereo not given), the growth was 39.5%.
As to `C[n+]1c2ccccc2nc2ccc(NCCO)cc21`, the growth is 94%.
The figure for `CCCCCCNC(=O)Oc1ccc(/C(=C(/CC)Cc2ccccc2)c2ccc(OCCN3CCCCC3)cc2)cc1` is 86.3%; for `COc1cc(C(=O)/C=C/c2c(C)n([O-])c3ccc(C(F)(F)F)cc3[n+]2=O)cc(OC)c1OC` it is 36.8%; for `c1ccc(Nc2nnc(-c3cc(-c4cccnc4)n(-c4ccccc4)n3)s2)cc1` it is 104%.
The figure for `O=C1CS/C(=N/c2nnc(-c3ccc(O)cc3)s2)N1` is 116%.
The figure for `OC1CCCN(Cc2ccccc2)C1` (stereo not given) is 103%.
With `CC[n+]1c(C)ccc2cc(C)ccc21`, the growth was 58.1%.
On to `O=C(O)c1ccc(CO)o1`, for which the growth is 103%.
Regarding `Clc1ccc(N2N=C(c3cccc(Nc4ccncc4)c3)CC2c2ccc3c(c2)OCO3)cc1` (stereo not given), the growth is 62.1%.
The figure for `O=C(Nc1ccc(-n2cc(-c3ccncc3)c(-c3ccc(O)c(Cl)c3)n2)cc1)c1cc(Cl)cc(Cl)c1` is 50.6%; for `Cc1ccccc1NC(=O)c1cc2ccccc2cc1O` it is 79.5%; for `COc1ccc(C/C(C)=C(/c2ccc(OCCN(C)C)cc2)c2ccc(OC(=O)NCc3ccccc3)cc2)cc1` it is 67.6%.
For `CCN1CCN(c2nc(C)cc(N(CCCNc3ccnc4cc(Cl)ccc34)Cc3ccc4c(c3)OCO4)n2)CC1`, the growth is -33.5% (active).
As to `COc1ccccc1C(C)=O`, the growth is 108% and 111%.
Regarding `COc1ccccc1/C=C1\COc2ccc(O)c(O)c2C1=O`, the growth is 12.6%.
Then `N#CC1=C(N)Oc2c(sc3c(F)cccc23)C1c1ccc([N+](=O)[O-])cc1` (stereo not given), with -41.6% (active); and `COC(=O)c1ccc2[nH]c(O)c(C(=Nc3ccc(N(C)C(=O)CN4CCN(C)CC4)cc3)c3ccc(C)cc3)c2c1`, with -50.1% (active); and `COc1ccc(-c2onc(N)c2-c2cc(OC)c3c(c2)OCO3)cc1`, with -29.2% (active).
Consider `Oc1cccc(-c2nc3sccn3c2-c2ccncn2)c1`, for which the growth is 83%.
Turning to `COc1cc(OC)cc(C(=O)Nc2cc(-c3cccnc3)nc(NCCCN3CCOCC3)n2)c1`, the growth is 83.2%.
The figure for `COc1ccc(C(=O)c2ccccc2CN2C(=O)c3ccccc3C2=O)cc1` is 115%; for `CN1CCN(Cc2ccc(NC(=O)c3cncc(C#Cc4cnc(N)c5ccc(F)cc45)c3)cc2C(F)(F)F)CC1` it is -34.4% (active).
Then `CCCCOc1nc2ccc(Cl)cc2cc1/C=C/C(=O)/C=C1/CC(c2cc3cc(Cl)ccc3nc2OCCCC)Nc2ccccc2N1` (stereo not given), with 103%; and `C#Cc1nc(/C=C/CCCCCCC(=O)NO)cs1`, with 54.8%.
Then `CC(=O)Nc1cccc(C2=CC(c3ccc(C)cc3)n3ncnc3N2)c1` (stereo not given), with 92.7%; and `C=C(C)[C@@H]1CC[C@]2(C(=O)O)CC[C@]3(C)[C@H](CC[C@@H]4[C@@]5(C)C/C(=C/c6ccco6)C(=O)C(C)(C)[C@@H]5CC[C@]43C)[C@@H]12`, with -27.1% [100 µM] (active); and `c1ccc(-c2cc3n4c(-c5ccccc5)nn(-c5ccccc5)c4cnc-3n2)cc1`, with 70.2%.
For `COc1ccc(OC)c(-c2c(C#N)c(-c3ccc(Cl)cc3)nc3c2c(-c2ccccc2)nn3-c2ccccc2)c1`, the growth is 103%.
The figure for `NC1CCC(Nc2nc(NCc3cc(Cl)ccc3O)c3ncn(C4CCCC4)c3n2)CC1` (stereo not given) is -51% (active); for `NCCOc1ncccc1/C=C1\c2ccccc2-c2ccc(F)cc21` it is -24.1% (active); for `O=C(NOC[C@H](O)CO)c1ccc(F)c(F)c1Nc1ccc(I)cc1F` it is 106%.
Turning to `COc1cc(C(=C2O[C@@H]([C@H]3COC(C)(C)O3)[C@H]3OC(C)(C)O[C@@H]23)c2cc(OC)c(OC)c(OC)c2)cc(OC)c1OC`, the growth was 106%.
Regarding `CCCCCCCCCCCCCCCCOCCCOP(=O)(O)C1CCCN(O)C1=O` (stereo not given), the growth was -7.42% (active).
The figure for `COc1ccc(-c2cn(-c3cccc(C(=O)/C=C/c4cc(OC)c(OC)c(OC)c4)c3)c(=O)[nH]2)cc1OC` is 98.1%; for `Cc1ccccc1NC(=O)Cn1cc(CN2CCN(c3ccnc4cc(Cl)ccc34)CC2)nn1` it is 93%; for `Cc1ccc(N(CSc2ccc(Cl)cc2)CSc2ccc(Cl)cc2)cc1` it is 91.5%.
Then `CC1=C(C)C(=O)C(Nc2ccc3c(c2)OCCO3)=C(Br)C1=O`, with 28.1%; and `CC(C)CCNCC(O)Cn1c2ccccc2c2ccccc21` (stereo not given), with 2.41% (active); and `CCOC(=O)c1ccc(Nc2ncnc3ccc(NC(=O)c4ccccc4)cc23)cc1`, with 88.9%.
On to `COc1cc(C2CC(c3ccc4c(c3)OCO4)=NN2C(C)=O)cc(OC)c1OC` (stereo not given), for which the growth is -26.8% (active).
For `C=CC(CC(c1ccccc1)(c1ccccc1)c1ccccc1)N(CC)CC` (stereo not given), the growth is 30.5%.
Then `C=CCN1C=CC(=O)[C@H](O[Si](C)(C)C(C)(C)C)[C@@H]1/C=C/c1ccccc1`, with -72.9% [100 µM] (active).
Consider `Cc1ccc(-c2nc3ccccn3c2/C=C2/C(=O)Nc3cc(Cl)ccc32)cc1`, for which the growth was 67%.
Regarding `NC(=O)c1cccc(-n2ccc3cc(NC(=O)Nc4ccc(Cl)c(Cl)c4)ccc32)n1`, the growth was 60.8%.
Regarding `NC(=O)c1c(OCc2c(F)cc(Br)cc2F)nsc1NC(=O)NCCCCN1CCCC1`, the growth is -57.8% (active).
Then `N#Cc1c(-c2ccccc2)cc(-c2ccccc2)n(CCCC(=O)O)c1=O`, with -27.1% (active); and `N#Cc1c(-c2ccccc2)cc(-c2ccccc2)n(CC(=O)O)c1=O`, with 37.8%.
The figure for `CCOC(=O)c1c(SC)nn(-c2cc(=O)[nH]c3ccc(Br)cc23)c1N` is 115%.
For `O=S(=O)(Nc1ccc(F)c(Cl)c1)c1ccc(-c2cnc(C3CC3)o2)cc1`, the growth was -23.9% (active).
Take `CC(=O)Nc1sc2c(c1-c1nc3ccccc3s1)CNC2`: the growth was -3.09% (active).
Consider `O=C(CN1C(=O)/C(=C/c2ccc(Cl)cc2)SC1=S)NCCCN1CCOCC1`, for which the growth is 94.3%.
Then `COc1ccc(CCOc2cc3c(cc2OC)CCN(C(=O)NCc2cocn2)C3c2ccc(C)cc2C)cc1` (stereo not given), with 3.86% (active); and `O=C1C=C(OCC=C(C(F)(F)F)C(F)(F)F)c2ccccc2C1=O`, with -51.2% (active); and `CCOc1ccc2c(c1)CN(Cc1ccc(Cl)cc1)CO2`, with 57.2%.
Then `OCc1cccc2ccccc12`, with 124%; and `COc1ccc(C(=O)c2cc3c(N)c(C(=O)Nc4cccc(Cl)c4C)sc3nc2C)cc1`, with -2.98% (active); and `Cc1nn(-c2cc(=O)[nH]c3ccc(Cl)cc23)c(N)c1C#N`, with 111%.
Regarding `OCCN(CCO)C(=S)S`, the growth was 102%.
The figure for `S=c1[nH]c2cc(Cl)ccc2s1` is 108%; for `CSc1ccc2c(c1)N(C(=O)/C(C#N)=C/c1c[nH]c3ccccc13)c1ccccc1S2` it is 12%; for `Fc1ccccc1-c1cnn2cc(-c3ccccc3)cnc12` it is 124%.
Then `COC(=O)c1c2c(c(C)[n+]([O-])c1C)C(=O)C=C(NCc1cccc(OC)c1)C2=O`, with -67.8% (active); and `O=C1CC(C(F)(F)F)Cc2nc3ccc(Br)cc3cc21` (stereo not given), with 94.8%; and `C/C(=N\NC(=O)Cn1c(-c2ccc(S(C)(=O)=O)cc2)nc2ccccc21)c1ccc(Cl)cc1`, with 98.3%.
Take `Cc1ccc(-c2nc3nc(-c4ccccc4)nc(N4CCCN(S(C)(=O)=O)CC4)c3o2)cc1`: the growth was 121%.
Take `Cn1cnc2nc(Cl)nc(Cl)c21`: the growth was 21.7%.
Then `C[C@@H]1C[C@@H]([C@@H](CC2CC(=O)NC(=O)C2)OC(=O)CC(=O)c2ccccc2)C(=O)[C@@H](C)C1`, with 10.9%; and `Cn1cc(-c2nc(-c3c[nH]c4ncccc34)cs2)c2cc(Cl)ccc21`, with -3.54% (active).
The figure for `Nc1ccccc1-c1ccc([N+](=O)[O-])cc1` is 67.5%; for `Cc1cc(Cc2cc(C)c(O)c(C)c2)cc(C)c1O` it is -0.94% (active); for `Cc1ccc(Nc2oc(-c3ccccc3)nc2[P+](c2ccccc2)(c2ccccc2)c2ccccc2)cc1` it is -77.1% (active).
On to `CCN(CC)c1ccc2[nH]c3c(C(N)=O)cc(=O)c(=O)c=3oc2c1`, for which the growth was -38.4% (active).
For the compound `COc1ccc(S(=O)(=O)N(C(C)=O)c2ccccc2/C=C/c2cc[n+]([O-])cc2)cc1`, the growth is 10.8%.
Then `C=CC(=O)N1CC2(CCC(n3nc(-c4ccc(Oc5ccccc5)cc4)c4c(N)ncnc43)CC2)C1`, with -58.1% (active); and `Cc1ccc(S(=O)(=O)NC(CCC(=O)Nc2ccc(Cl)cc2)C(=O)Nc2ccc(Cl)cc2)cc1` (stereo not given), with 29%.
The figure for `COc1cc(NCCCN(CC(C)C)C2CCCC2)c2ncccc2c1` is 15.7%.
Then `CN1CCN(c2cc3c(cc2F)c(=O)c(C(=O)O)cn3-c2ccc(F)cc2)CC1`, with 110%; and `FC(F)(F)c1ccc2c(c1)N(CCCN1CCN(C3CC3)CC1)c1ccccc1S2`, with 54.1%.
As to `COc1ccc(NC(=O)/C=C/c2ccc(NC(=O)N3CCCC3)cc2)cn1`, the growth is 116%.
With `COC(=O)C(=C\c1ccc2c(c1)OCO2)/C(=C/c1ccc2c(c1)OCO2)C(=O)OC`, the growth is 111%.
`CCCCCCCCCCCCCCCCOc1ccc(S(=O)(=O)N(C)C)cc1[N+](=O)[O-]`: the growth is 84.2%.
`CCOC(=O)n1cc(C2=C(c3ccc(OC)c(OC)c3)COC2=O)c2ccccc21`: the growth was -41.8% (active).
Take `CC(=O)OCCC/C(=C/c1cc2ccccc2c2ccccc12)[N+](=O)[O-]`: the growth was -69% (active).
Then `C[C@@H](NC(=O)[C@@H](CC(=O)N1CCC(N2CCCCC2)CC1)N1C(=O)[C@@H](N2C(=O)OC[C@@H]2c2ccccc2)[C@H]1/C=C/c1cccc(Cl)c1)c1ccccc1`, with 1.45% (active).
